BL2 CD40 inh: CD40 pathway inhibition in BL2 cells; BL2 NF-kB luciferase reporter, CD40L-induced, 4 h; inhibition, % at 10 µM; 0.94% of 83,000 active;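 active means mean inhibition of at least 50% with a set share of replicates also reaching that level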;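 further: 0% = neutral control wells and 100% = IKK inhibitor VII at 50 µM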
Starred values were filed as active, the others as inactive; [ ] = another dose, or the depositor's remark. The entries come from a sample that favours hits as a whole.

SMILES | BL2 CD40 inh
CNC(=O)OCc1nc(SSC(C)(C)C)n(C)c1COC(=O)NC | 96.1*
c1ccc(-c2cccc(-c3ccccn3)n2)nc1 | 9.5
C[C@@H]1CN([C@H](C)CO)C(=O)c2cc(NS(=O)(=O)c3cccs3)ccc2O[C@@H](C)CCCCO[C@H]1CN(C)Cc1ccc(Cl)c(Cl)c1 | 56.5*[25 µM]
CO[C@@H]1CN(C)C(=O)c2cc(NC(=O)NC3CCCCC3)ccc2OC[C@H](C)NC[C@@H]1C | -3.5
CCCNC(=O)N1[C@H](CNC(C)=O)[C@H](c2ccc(-c3ccccc3)cc2)[C@@H]1CO | -0.6
O=S(=O)(c1cccs1)N1CCCCN2[C@@H](CO)[C@H](c3ccc(C4=CCCC4)cc3)[C@@H]2C1 | -3.9[25 µM]
Oc1ccc2ccccc2c1CNc1ccccc1 | -4.4
Cc1cc(NC(=O)c2cc(-c3ccccc3)on2)no1 | -48.8
O=C1c2ccccc2-c2nc3ccccc3nc21 | -117.6
CNC[C@H]1OCCCC[C@H](C)Oc2ccc(NS(=O)(=O)c3ccc(F)cc3)cc2C(=O)N([C@@H](C)CO)C[C@H]1C | -12.7[25 µM]
COCC(=O)N1[C@H](C#N)[C@H](c2ccccc2-c2cccc(F)c2)[C@H]1CO | -1.8[25 µM]
C[C@@H]1CCCCO[C@@H](CN(C)C(=O)CCC(F)(F)F)[C@@H](C)CN([C@@H](C)CO)C(=O)c2cc(NC(=O)c3ccccc3)ccc2O1 | 3.0
CC(C)NC(=O)Nc1ccc2c(c1)C(=O)N(C)C[C@H](C)[C@@H](CN(C)C)O2 | -13.2
CS(=O)(=O)N1CC2C(c3ccc(Br)cc3)C(C1)N2CC(F)(F)F (configuration not stated) | 5.0
Cc1onc(-c2ccccc2)c1C(=O)OCC(=O)c1ccc[nH]1 | -6.1
COCC(=O)Nc1ccc2c(c1)C(=O)N(C)[C@@H]1CC[C@@H](CC(=O)N3CCc4ccccc4C3)O[C@H]1CO2 | -3.7[25 µM]
C[C@H](NC(=O)N(C)C[C@H]1OCc2ccccc2-c2ccccc2C(=O)N([C@@H](C)CO)C[C@H]1C)c1ccccc1 | -16.6[25 µM]
CCC(=O)N1[C@@H]2c3ccc(-c4ccc(F)cc4)c(=O)n3C[C@@H]2[C@@H](CO)[C@@H]1C(=O)N(C)C | -10.5[25 µM]
C[n+]1c2n(c3ccccc31)N=C(c1ccc(-c3ccccc3)cc1)CS2 | 69.5*
C[C@H](CO)N1C[C@H](C)[C@H](CN(C)C(=O)c2ccncc2)OCCCC[C@H](C)Oc2ccc(NS(=O)(=O)c3cccs3)cc2C1=O | -12.3[25 µM]
C[C@@H]1CN([C@@H](C)CO)C(=O)c2cc(NS(=O)(=O)c3ccc(Cl)cc3)ccc2O[C@@H](C)CCCCO[C@H]1CN(C)S(=O)(=O)c1ccccc1 | 3.9
CN(C)C(=O)c1cccc(-c2ccc(C3[C@H]4CNC[C@@H]3N4C(=O)Nc3cc(F)ccc3F)cc2)c1 (some centres not stated) | 5.5
C[C@H]1CN(C)C(=O)c2cc(NS(C)(=O)=O)ccc2O[C@H]1CN(C)C | 7.3
CC(C)NC(=O)Nc1ccc2c(c1)C(=O)N(C)C[C@@H](C)[C@@H](CN(C)S(C)(=O)=O)O2 | 17.4
C[C@H]1CN([C@@H](C)CO)C(=O)CCCn2cc(nn2)CO[C@H]1CN(C)C(=O)Nc1ccc(C(F)(F)F)cc1 | -1.4
SMILES | BL2 CD40 inh
CO[C@H]1CN(C)C(=O)c2cc(NC(=O)Nc3cc(F)ccc3F)ccc2OC[C@@H](C)NC[C@@H]1C | 0.0[25 µM]
COc1cccc(-c2ccc(C3[C@H]4CNC[C@@H]3N4Cc3ccc4c(c3)OCO4)cc2)c1 (some centres not stated) | -55.6[25 µM]
O=C(C[C@@H]1C[C@H]2c3cc(NC(=O)NC4CCCCC4)ccc3O[C@H]2[C@@H](CO)O1)NC1CCCCC1 | 1.4
Cc1noc(C)c1NC(=O)Nc1ccc2c(c1)CC(=O)N([C@H](C)CO)C[C@H](C)[C@@H](CN(C)S(=O)(=O)c1cccs1)O2 | -0.2[25 µM]
c1c2c(cc3sc(N4CCOCC4)nc13)OCCO2 | 87.5*
CC1(C)CC(NCc2ccncc2)CC(C)(C)N1 | 5.1
CCNC(=O)[C@H]1[C@H](CO)[C@H]2Cn3c(ccc(C4=CCCCC4)c3=O)[C@@H]1N2CC | 2.5[25 µM]
Cc1ccc(S(=O)(=O)N2C[C@@H]3N[C@H](C2)C3c2ccc(-c3cccc(C#N)c3)cc2)cc1 (some centres not stated) | 21.4[25 µM]
CC1(C)C2CCC1(C)C(OCC[N+](C)(C)CC(=O)OC1CCCCC1)C2 (configuration not stated) | 57.3*
O=S(=O)(c1cccc2cnccc12)N1CCNCC1 | 53.4*[25 µM]
c1ccc(OCCSc2nnc3sc4ccccc4n23)cc1 | 86.7*
CC(=O)NC12CC3CC(C1)CC(C(=O)OCC(=O)c1ccc4c(c1)OCCO4)(C3)C2 | 59.3*
CC(=O)N1[C@H](CO)[C@H](c2ccccc2)[C@@H]1CNC(=O)CN1CCOCC1 | 4.5[25 µM]
CN1C(=O)c2cc(NC(=O)NCc3ccccc3)ccc2OC[C@@H]2O[C@H](CC(=O)NCC3CCCCC3)CC[C@H]21 | 12.7[25 µM]
C[n+]1c(-c2ccccc2)cc2c(=Cc3ccccc3)c3ccccc3n21 | 93.2*
N#C[C@@H]1[C@H](c2ccc(C#CC3CCCCC3)cc2)[C@H](CO)N1C(=O)Nc1ccc(F)cc1 | 84.2*[25 µM]
Cc1noc(C)c1S(=O)(=O)Nc1ccc2c(c1)CC(=O)N([C@@H](C)CO)C[C@@H](C)[C@@H](CN(C)Cc1ccc(Cl)c(Cl)c1)O2 | 14.7
CCCNC(=O)N1[C@H](CO)[C@@H]2c3ccccc3N(C(=O)Nc3ccccc3)C[C@@H]21 | -24.2
C[n+]1c2n(c3ccccc31)N=C(c1ccccc1)CS2 | 14.7
CN1c2ccc(-c3cccc(C#N)c3)cc2[C@H]2[C@H](CCN2C(=O)C2CC2)[C@@H]1CO | -16.1
Cc1cccc(S(=O)(=O)N2CC[C@@H]3[C@H](CO)Nc4ccc(C#Cc5ccc(F)cc5)cc4[C@@H]32)c1 | 4.8[25 µM]
O=C(Nc1cccc(F)c1)N1C[C@@H]2[C@H](c3ccccc31)[C@@H](CO)N2C(=O)c1cccnc1 | -5.2
Cc1ccccc1C(=O)Nc1c(C(=O)N(CCN(C)C)Cc2ccco2)oc2ccccc12 | 18.0
CCCN(C[C@H]1[C@H](c2ccccc2)[C@@H](CO)N1C(C)=O)C(=O)NC(C)C | 0.5[25 µM]
O=C(CN1CCCCCC1)N1c2ccccc2C=Cc2ccccc21 | 24.6
SMILES | BL2 CD40 inh
Cc1ccccc1C(=O)N1CCC(C(=O)Nc2nccs2)CC1 | -13.1
CCN(C[C@H]1[C@H](c2ccccc2)[C@H](CO)N1C(=O)COC)S(C)(=O)=O | 2.0[25 µM]
CO[C@H]1CN(C)C(=O)c2cc(NC(=O)C3CC3)ccc2OC[C@@H](C)N(CC2CCCC2)C[C@@H]1C | 5.3
COc1ccc2c3c([nH]c2c1)[C@@H](CO)NCC31CCN(C(=O)c2ccccc2)CC1 | 1.6[25 µM]
Cc1cc(C)nc(NNS(=O)(=O)c2ccc(Cl)cc2)n1 | 2.7
O=C(Nc1nnc(C2CCCCC2)s1)C1CC(=O)N(c2ccccc2)C1 (configuration not stated) | 13.1
C[C@@H]1CN([C@H](C)CO)C(=O)c2c(c3ccccc3n2C)-c2ccccc2CO[C@@H]1CN(C)C(=O)Nc1cccc(C(F)(F)F)c1 | 19.6[25 µM]
CNC[C@@H]1Oc2c(cccc2N(C)C)C(=O)N(C)C[C@H]1C | 4.6
CN(C)C(=O)c1ccc(-c2ccc(C3[C@H]4CNC[C@@H]3N4Cc3ccccn3)cc2)cc1 (some centres not stated) | 3.7[25 µM]
C[C@@H]1CC(=O)NCC/C=C\C[C@@H](c2ccc3c(c2)OCO3)NC1=O | -6.9[25 µM]
COc1cc(/C=N/n2cnnc2)ccc1OC(=O)c1ccncc1 | 65.0*
CC(=NNC(=S)Nc1ccc(C)cc1)c1ccccn1 | 77.5*
